Test results as given in the supplement of paper PMC7411054.

Key:
Settings in all cases: treatment time: 24 h
A549-ACTB-RAB5A [1] = experiment: lowest phenotypically active concentration; higher = less potent
Method in brief: (§1)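 Two criteria together defined phenotypic activity: deviation and reproducibility. Deviation meant ≥3 of 4 wells beyond the 95th percentile of Euclidean distances in solvent control wells, and reproducibility meant a median replicate Pearson correlation above the 95th percentile of non-replicates. Wells had been treated for 24 h at 0.3, 1, 3 or 9 µM in fifteen gene-edited A549, HepG2 and WPMY1 reporter lines before live imaging.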

A549-CANX-COX4 [2] = experiment: as above
Method in brief: as §1

A549-GM130-SQSTM1 [3] = experiment: as above
Method in brief: as §1

A549-TP53BP1-CLTA [4] = experiment: as above
Method in brief: as §1

A549-TUBA1B-RELA [5] = experiment: as above
Method in brief: as §1

HepG2-GM130-SQSTM1 [6] = experiment: as above
Method in brief: as §1

A549-ACTB-RAB5A [7] = experiment: phenotypically active (imaging signature differs from DMSO and reproducible) at any of 0.3-9 uM (binary (1 = active, 0 = inactive)); higher = active
Method in brief: as §1

A549-CANX-COX4 [8] = experiment: as above
Method in brief: as §1

A549-GM130-SQSTM1 [9] = experiment: as above
Method in brief: as §1

A549-TP53BP1-CLTA [10] = experiment: as above
Method in brief: as §1

A549-TUBA1B-RELA [11] = experiment: as above
Method in brief: as §1

HepG2-ACTB-RAB5A = experiment: as above
Method in brief: as §1

HepG2-CANX-COX4 = experiment: as above
Method in brief: as §1

HepG2-GM130-SQSTM1 [12] = experiment: as above
Method in brief: as §1

HepG2-TP53BP1-CLTA = experiment: as above
Method in brief: as §1

HepG2-TUBA1B-RELA = experiment: as above
Method in brief: as §1

WPMY1-CANX-COX4 = experiment: as above
Method in brief: as §1

WPMY1-GM130-SQSTM1 = experiment: as above
Method in brief: as §1

WPMY1-TP53BP1-CLTA = experiment: as above
Method in brief: as §1

WPMY1-TUBA1B-RELA = experiment: as above
Method in brief: as §1

Row | SMILES | lowest phenotypically active concentration (A549-ACTB-RAB5A [1]) | lowest phenotypically active concentration (A549-CANX-COX4 [2]) | lowest phenotypically active concentration (A549-GM130-SQSTM1 [3]) | lowest phenotypically active concentration (A549-TP53BP1-CLTA [4]) | lowest phenotypically active concentration (A549-TUBA1B-RELA [5]) | lowest phenotypically active concentration (HepG2-GM130-SQSTM1 [6]) | phenotypically active (A549-ACTB-RAB5A [7]) | phenotypically active (A549-CANX-COX4 [8]) | phenotypically active (A549-GM130-SQSTM1 [9]) | phenotypically active (A549-TP53BP1-CLTA [10]) | phenotypically active (A549-TUBA1B-RELA [11]) | phenotypically active (HepG2-ACTB-RAB5A) | phenotypically active (HepG2-CANX-COX4) | phenotypically active (HepG2-GM130-SQSTM1 [12]) | phenotypically active (HepG2-TP53BP1-CLTA) | phenotypically active (HepG2-TUBA1B-RELA) | phenotypically active (WPMY1-CANX-COX4) | phenotypically active (WPMY1-GM130-SQSTM1) | phenotypically active (WPMY1-TP53BP1-CLTA) | phenotypically active (WPMY1-TUBA1B-RELA)
1 | Nc1nc(Cl)nc2c1ncn2[C@@H]1O[C@H](CO)[C@@H](O)[C@@H]1F [clofarabine] | 1 µM | ≤ 0.3 µM | 1 µM | 1 µM | 1 µM | ≤ 0.3 µM | 1 (active) | 1 (active) | 1 (active) | 1 (active) | 1 (active) | 1 (active) | 1 (active) | 1 (active) | 1 (active) | 1 (active) | 1 (active) | 1 (active) | 1 (active) | 1 (active)
2 | CC(=O)O[C@H]1C(=O)[C@@]2(C)[C@H]([C@H](OC(=O)c3ccccc3)[C@]3(O)C[C@H](OC(=O)[C@H](O)[C@@H](NC(=O)c4ccccc4)c4ccccc4)C(C)=C1C3(C)C)[C@]1(OC(C)=O)CO[C@@H]1C[C@@H]2O [paclitaxel] | ≤ 0.3 µM | ≤ 0.3 µM | ≤ 0.3 µM | ≤ 0.3 µM | ≤ 0.3 µM | ≤ 0.3 µM | 1 (active) | 1 (active) | 1 (active) | 1 (active) | 1 (active) | 1 (active) | 1 (active) | 1 (active) | 1 (active) | 1 (active) | 1 (active) | 1 (active) | 1 (active) | 1 (active)
3 | Cc1ccc2nc(NCCN)c3ncc(C)n3c2c1 | 3 µM | 9 µM | 3 µM | 3 µM | 3 µM | 3 µM | 1 (active) | 1 (active) | 1 (active) | 1 (active) | 1 (active) | 1 (active) | 1 (active) | 1 (active) | 1 (active) | 1 (active) | 1 (active) | 1 (active) | 1 (active) | 1 (active)
4 | COc1ccccc1S(=O)(=O)Nc1ccc2c(c1)CN(C)C(=O)N2 | 1 µM | 3 µM | 3 µM | 3 µM | 3 µM | 3 µM | 1 (active) | 1 (active) | 1 (active) | 1 (active) | 1 (active) | 1 (active) | 1 (active) | 1 (active) | 1 (active) | 1 (active) | 1 (active) | 1 (active) | 1 (active) | 1 (active)
5 | COc1cc(/C=C/C(=O)N2CCC=CC2=O)cc(OC)c1OC [Piperlongumine] | 3 µM | 9 µM | 3 µM | 9 µM | 9 µM | 3 µM | 1 (active) | 1 (active) | 1 (active) | 1 (active) | 1 (active) | 1 (active) | 1 (active) | 1 (active) | 1 (active) | 1 (active) | 1 (active) | 1 (active) | 1 (active) | 1 (active)
6 | CC(=O)NCC(=O)N1[C@@H]2CC[C@H]1c1ccc(Nc3ncc(C(F)(F)F)c(NC4CCC4)n3)cc12 | ≤ 0.3 µM | ≤ 0.3 µM | ≤ 0.3 µM | ≤ 0.3 µM | ≤ 0.3 µM | ≤ 0.3 µM | 1 (active) | 1 (active) | 1 (active) | 1 (active) | 1 (active) | 1 (active) | 1 (active) | 1 (active) | 1 (active) | 1 (active) | 1 (active) | 1 (active) | 1 (active) | 1 (active)
